{"source": "the OligoGym collection", "data": [{"molecular_target": "DLAT", "assay": "pooled miR-30 sensor sort-seq; sequence = guide strand", "settings": "shRNA", "values": [{"sequence": "TTCATTATCTGCAGGGACCAGT", "sensor-assay potency score (higher = more potent)": -0.346}, {"sequence": "TTTGATTGCATTAATCGCTGTG", "sensor-assay potency score (higher = more potent)": 0.738}, {"sequence": "TTGTGTAAGATCAATCCCTTTC", "sensor-assay potency score (higher = more potent)": -0.362}, {"sequence": "TAGAAAGGTAATAATGAGGTAT", "sensor-assay potency score (higher = more potent)": -0.0638}, {"sequence": "TAATCGCTGTGCAATAACCCGA", "sensor-assay potency score (higher = more potent)": -0.457}, {"sequence": "TTCTCCCATATTTACATCGATA", "sensor-assay potency score (higher = more potent)": -1.59}, {"sequence": "ATATCTGTGAAGACACCTGTAG", "sensor-assay potency score (higher = more potent)": -0.267}, {"sequence": "TTGGTGATTCTACCATCTGGTC", "sensor-assay potency score (higher = more potent)": -1.07}, {"sequence": "TAAGTCTCCTTCACTTAGCTTC", "sensor-assay potency score (higher = more potent)": -0.196}, {"sequence": "TTGCTAAAGAAACAACATCATT", "sensor-assay potency score (higher = more potent)": -1.57}, {"sequence": "TGATTTTGTCTTATAACTGTGT", "sensor-assay potency score (higher = more potent)": 0.275}, {"sequence": "TTTGTCTTATAACTGTGTCCAT", "sensor-assay potency score (higher = more potent)": -0.255}]}, {"molecular_target": "DLGAP2", "assay": "pooled miR-30 sensor sort-seq; sequence = guide strand", "settings": "shRNA", "values": [{"sequence": "TCCTTGTTCGGAAACATCCCGG", "sensor-assay potency score (higher = more potent)": -1.01}, {"sequence": "TAGCTGTGACTCCTTGTTCGGA", "sensor-assay potency score (higher = more potent)": -0.676}, {"sequence": "TTGTTCGGAAACATCCCGGGAG", "sensor-assay potency score (higher = more potent)": 0.236}, {"sequence": "TTTACCGAGAATTTCCTCCGAG", "sensor-assay potency score (higher = more potent)": 0.34}, {"sequence": "TTTTTTTGAATGCTACAGCTGG", "sensor-assay potency score (higher = more potent)": -0.304}, {"sequence": "TTGTCTGTCGGGCAGGTCCAGG", "sensor-assay potency score (higher = more potent)": -1.29}, {"sequence": "TTCAACTTCACTGAAGACGGAC", "sensor-assay potency score (higher = more potent)": -0.0753}, {"sequence": "ATAGGTGCTGTCGCTGTCCAGG", "sensor-assay potency score (higher = more potent)": -0.97}, {"sequence": "TAGAACGTTTAAAACGTCCGTG", "sensor-assay potency score (higher = more potent)": -0.169}, {"sequence": "TTGACGTCGTTGTTGCTCTTGG", "sensor-assay potency score (higher = more potent)": 0.201}, {"sequence": "TAGATCTCGATGCTGTCCGCGC", "sensor-assay potency score (higher = more potent)": -0.416}, {"sequence": "TTGTATATGAGACAGCTGCTGT", "sensor-assay potency score (higher = more potent)": -0.506}]}, {"molecular_target": "DMBX1", "assay": "pooled miR-30 sensor sort-seq; sequence = guide strand", "settings": "shRNA", "values": [{"sequence": "TGAGCCGTGAACGCTGTGCGGC", "sensor-assay potency score (higher = more potent)": -1.33}, {"sequence": "TTACTGTTCAGGGTAGCTGATG", "sensor-assay potency score (higher = more potent)": -1.25}, {"sequence": "TCACGCATCACCACATCTGGGT", "sensor-assay potency score (higher = more potent)": 0.0309}, {"sequence": "TGGGTAGTGAGTCTTCTGGAAG", "sensor-assay potency score (higher = more potent)": -2.04}, {"sequence": "TGAACCACACCTGCACCCGGGC", "sensor-assay potency score (higher = more potent)": -1.56}, {"sequence": "TTGTACATGGCGCTGAGTGAGT", "sensor-assay potency score (higher = more potent)": -0.81}, {"sequence": "TTCCTTCTGCAGGCTACGCTGC", "sensor-assay potency score (higher = more potent)": -1.18}, {"sequence": "TTCTTCCGGAACTTGGCCCGGC", "sensor-assay potency score (higher = more potent)": -0.414}, {"sequence": "TCTGGGTAGTGAGTCTTCTGGA", "sensor-assay potency score (higher = more potent)": -0.662}, {"sequence": "TTTTACTGTTCAGGGTAGCTGA", "sensor-assay potency score (higher = more potent)": -0.522}, {"sequence": "TTGAACCACACCTGCACCCGGG", "sensor-assay potency score (higher = more potent)": -0.844}, {"sequence": "TGACTGCTCAGACAGACTCAGG", "sensor-assay potency score (higher = more potent)": -1.97}]}, {"molecular_target": "DMKN", "assay": "pooled miR-30 sensor sort-seq; sequence = guide strand", "settings": "shRNA", "values": [{"sequence": "TTGTAGTTCTGATCGGCTCTGC", "sensor-assay potency score (higher = more potent)": 0.13}, {"sequence": "TTCCTCTCCGCTCTGCAGGGGG", "sensor-assay potency score (higher = more potent)": -0.64}, {"sequence": "TTGGATTTAAAATTCTTCCAGA", "sensor-assay potency score (higher = more potent)": 0.603}, {"sequence": "TGCCTGTCTGCCAATCTCGTGC", "sensor-assay potency score (higher = more potent)": -0.915}]}]}
